DT40 TDP1 CPT = growth inhibition of DT40 Tdp1-/-;hTDP1 cells with camptothecin (screen for TDP1 inhibitors). Potency, µM (highest dose often 46.2 µM), most hits filed as inhibitors. AID 686979. chicken DT40 Tdp1-/-;hTDP1 cells + 20 nM CPT, ATP luminescence, 48 h. 12% of 420,000 active; further: nearly all actives have a fitted effect of over 55% in size
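Chicken DT40 Tdp1-/- cells stably complemented with human TDP1 were seeded at 400 cells/well in medium containing 20 nM camptothecin, exposed to pin-transferred compounds, and grown at 37 °C for at least 48 hr. Viability was read as ATP luminescence.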
TDP1 inh = TDP1 (human) enzyme inhibition; recombinant TDP1, AlphaScreen DNA substrate cleavage; Potency, µM (top dose mostly 130 µM), actives largely listed as inhibitors; 0.28% of 350,000 active; further: nearly all actives have a fitted effect of over 40% in size
Target sequence (Q9NUW8 whole entry, looked up): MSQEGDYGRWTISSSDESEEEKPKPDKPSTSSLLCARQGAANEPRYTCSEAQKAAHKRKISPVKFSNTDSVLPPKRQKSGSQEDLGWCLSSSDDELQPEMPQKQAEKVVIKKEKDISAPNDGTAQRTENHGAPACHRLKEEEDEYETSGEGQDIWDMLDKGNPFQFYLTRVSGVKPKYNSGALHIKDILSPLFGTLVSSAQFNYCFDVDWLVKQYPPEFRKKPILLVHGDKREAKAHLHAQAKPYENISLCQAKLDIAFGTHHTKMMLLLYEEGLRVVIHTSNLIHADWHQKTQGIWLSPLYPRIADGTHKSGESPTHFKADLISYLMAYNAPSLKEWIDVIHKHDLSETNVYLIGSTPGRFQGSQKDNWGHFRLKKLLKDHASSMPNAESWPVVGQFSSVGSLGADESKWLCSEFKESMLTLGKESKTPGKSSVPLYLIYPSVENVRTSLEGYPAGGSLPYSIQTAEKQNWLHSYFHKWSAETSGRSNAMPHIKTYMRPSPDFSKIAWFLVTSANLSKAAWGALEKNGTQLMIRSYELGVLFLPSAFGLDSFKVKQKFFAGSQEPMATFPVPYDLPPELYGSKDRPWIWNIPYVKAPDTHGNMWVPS
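E. coli-derived human Tdp1, 1 nM final. Cpd preinc 15 min RT; substrate 15 nM final, 5 min RT; AS bead mix 10 ug/ml final, 10 min RT. Signal loss = tyrosine-FITC cleavage. No-enzyme wells = max signal.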
TGFb inhibitor = TGF-b pathway inhibition; HepG2 CAGA-GFP TGF-b/SMAD3 reporter, GFP fluorescence, 18 h; TGF-beta stimulated, 500 pg/mL final; Potency, µM (doses to about 46.1 µM), actives largely listed as inhibitors; 1.2% of 410,000 active; AID 588855; further: nearly all actives have a fitted effect of over 65% in size
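Using HEPG2 CAGA-GFP reporter cells at 1000 cells/well, we pinned test compounds, stimulated with recombinant TGF-beta (500 pg/mL final) and measured total well GFP after 18 h.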
HepG2 viability = kills HepG2 cells in TGF-b inhibitor counter-screen. HepG2 CAGA-GFP viability, ATP luminescence, 18 h. 0.76% of 410,000 active. Potency, µM (highest dose often 46.1 µM), actives largely listed as cytotoxic
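CellTiter-Glo luminescence gave cytotoxicity after 18 hours at 37 degrees C. The cells were HepG2 CAGA-GFP in 1% FBS DMEM, stimulated with 500 pg/mL TGF-beta after compound addition. %Activity was normalised to no-cell wells (complete cell-killing) and DMSO (no toxicity), and curves were fitted and classified.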
IL-1B inflam inh = blocks inflammasome-driven IL-1 beta release; THP-1 LPS/ATP IL-1B secretion, AlphaLISA, 16 h; active compounds read low; activity change, % at 57.5 µM; 4.7% of 360,000 active; AID 743279; in the data active means activity change below about -50%; inconclusive means mostly about -30% to -49%
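THP-1 cells pretreated 1 hr with compounds (up to 57.5 uM final), then stimulated with LPS (250 ng/mL final) plus ATP (1.25 mM final); secreted IL-1B measured by AlphaLISA after 16 hr, decreased signal indicating inhibition.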
TDP1 cell noCPT = qHTS for Inhibitors of human tyrosyl-DNA phosphodiesterase 1 (TDP1): qHTS in cells in absence of CPT. DT40 Tdp1-/- hTDP1 cells, no CPT, ATP luminescence, 48 h. Potency, µM (doses to about 46.2 µM), hits mostly inhibitors. 15% of 420,000 active; further: nearly all actives have a fitted effect of over 55% in size
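Cells were dispensed at 400 per well, compounds added by pin tool, plates incubated ≥48 hr at 37 °C, then CellTiter-Glo added for 30 min at room temperature before luminescence reading. Line: DT40 Tdp1-/- complemented with hTDP1; camptothecin omitted.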
Numbers stand for hits; 0 = inactive; ? = inconclusive; - = not tested or not shown; ! = a repeat was not active; [ ] = another dose, or the depositor's remark. Shown are actives, neighbours in structure and some others; about 18% of the full set was active somewhere. Unless noted, the call rests on the fitted dose curve; in most records, active means well fitted curve in the direction sought with a large enough effect; inconclusive means small, poorly fitted or top-dose-only effect, or another doubt; inactive means no such curve, though single readings can be large; an effect the other way counts as inactive or inconclusive.

SMILES	DT40 TDP1 CPT	TDP1 inh	TGFb inhibitor	HepG2 viability	IL-1B inflam inh	TDP1 cell noCPT
CC(C)Oc1ccc(CNC(=O)c2ccc3c(c2)N(C)C(=O)C2CCCCN32)cc1 (centres undefined)	?	0	0	0	-	?
O=C(CSc1nnc2ccc3ccccc3n12)Nc1ccccc1Cl	?	0	0	0	-	18µM
COc1ccccc1NC(=O)C(C)OC(=O)/C=C/c1ccc2ccccc2n1 (centres undefined)	29.1µM	0	0	0	0	?
O=C(CSC1=NS(=O)(=O)c2ccccc2N1)NCc1ccc(F)cc1	0	0[0.505 µM]	0	0	0	0
CN(C)Cc1ccccc1-c1ccc2ncnc(NCc3ccccc3)c2c1	?	0	-	-	-	0
CCCN1CN(Cc2ccco2)c2nc3ccccc3n2C1	15µM	0	0	0	0	?
COc1ccc(C2c3c(oc4ccccc4c3=O)C(=O)N2CCCN2CCOCC2)cc1 (centres undefined)	?	-	0	0	0	23.1µM
CCOc1ccccc1NC(=O)CN1C(=O)COc2ccccc21	0	-	0	0	0	0
O=C(NCc1cccs1)c1nc2c(nnn2Cc2ccccc2Cl)c(=O)[nH]1	4.11µM	0	?	0	0	2.59µM
O=C(NC1CCCCC1)C12CC3CC(C1)CC(n1cncn1)(C3)C2	0	0	0	0	0	0
O=C(CNCc1ccc(Cl)cc1)Nc1ccc(C(=O)N2CCCCC2)cc1	0	0	0	0	0	0
COc1ccc(C(CNC(=O)c2cc(S(=O)(=O)N3CCN(c4ccccc4)CC3)ccc2Cl)N(C)C)cc1 (centres undefined)	20.6µM	0	?	0	?	18.4µM
OC(C1=CC(=Cc2ccncc2)c2ccccc21)c1ccncc1 (centres undefined)	?	-	0	0	-58.9	16.4µM
COc1ccccc1NC(=O)C1CCC(CNS(=O)(=O)c2ccc3c(c2)CC(C)N3C(C)=O)CC1 (centres undefined)	10µM	0	?	0	-	10µM
COc1ccc(Cn2c(C(=O)O)c(CNCc3ccc(SC)cc3)c3ccc(OC)cc32)cc1	5.2µM	0	?	0	-	5.8µM
COc1ccc(OC)c(Nc2nc(NCCO)c3ccccc3n2)c1	?	-	0	0	-89	16µM
CCCN(CCC)c1ccc(/C=C/c2ccnc3ccccc23)cc1	7.1µM	-	0	10µM	-	5µM
CNc1nc(N)c([N+](=O)[O-])c(Nc2ccccc2OC)n1	?	-	0	0	0	20.6µM
CN(C(=O)COC(=O)c1ccccc1Nc1ccccc1)c1c(N)n(Cc2ccccc2)c(=O)[nH]c1=O	?	0	?	0	-63	16µM
CC1CCCCN1CCCNc1c(C=O)c(=O)[nH]c2ccccc12 (centres undefined)	0	-	0	0	0	0
Nc1nc(Cl)cc(Sc2ccc3ccccc3c2)n1	15µM	0	0	0	0	23µM
O=C(COc1ccc(Cl)cc1)NCCNC(=O)c1ccccn1	0	0[0.0935 µM]	0	0	0	0
CCOc1ccc(C(=O)/C=C/c2ccccc2C(F)(F)F)cc1	0	0	0	0	0	0
CCN1CCN(c2c(C=O)c(Cl)nc3ccc(OC)cc23)CC1	?	-	0	0	0	?
CCOC(=O)c1ccc(NC(=O)c2cc3sccc3n2Cc2ccc(Cl)cc2)cc1	21µM	0	0	0	-	18µM
SMILES	DT40 TDP1 CPT	TDP1 inh	TGFb inhibitor	HepG2 viability	IL-1B inflam inh	TDP1 cell noCPT
O=C(Nc1ccc(Cl)cc1)N1CCC(CN2CCCC2)CC1	0	0	0	0	-	0
C/C(=N\NC(=O)c1ccc(OC2OCCOC2Oc2ccc(C(=O)N/N=C(\C)c3ccncc3)cc2)cc1)c1ccncc1 (centres undefined)	6.5µM	0	?	0	0	7.3µM
Cc1oc2ncn(C)c(=O)c2c1C(=O)N1CCN(c2ccc(Cl)cc2)CC1	0	0	0	0	-	0
CC1CCN(S(=O)(=O)c2ccc(NC(=O)Cc3ccc(S(=O)(=O)N4CCOCC4)s3)cc2)CC1	18µM	0	?	0	0	23µM
O=C(COC(=O)/C=C/c1ccccc1Cl)NC1CCCC1	0	0	0	0	0	0
N#CC(OC(=O)c1ccccc1)c1ccccc1 (centres undefined)	0	-	0	0	0	0
CO[C@H]1CN(C)C(=O)c2cc(NC(=O)C3CCOCC3)ccc2OC[C@H](C)N(Cc2nccs2)C[C@H]1C	0	-	-	-	-62	0
O=C(CCCN1C(=O)/C(=C\c2cccc(Br)c2)SC1=S)Nc1cccnc1	?	0	11µM	0	-51	15µM
Cc1cccc(NS(=O)(=O)c2ccc(C)c(C(=O)NCC(c3ccco3)N3CCCCC3)c2)c1 (centres undefined)	21µM	0	0	0	0	18µM
COc1ccc(C)cc1-n1nnnc1SCC(=O)Nc1cccnc1Cl	?	0	0	0	0	20.6µM
NC(=O)CSc1nnc(Cc2cccs2)n1C1CCCCC1	0	0	0	0	0	0
COc1ccc2cc(-c3cc(C(=O)OCC(=O)Nc4c(C)n(C)n(-c5ccccc5)c4=O)c4ccccc4n3)ccc2c1	13µM	0	0	0	0	10.3µM
Nc1c(C(=O)N/N=C/c2cccnc2)cnn1-c1ccccc1	0	0	0	0	0	0
Cc1cc(-c2ccc(S(=O)(=O)N3CCN(C)CC3)s2)on1	0	0	0	0	0	0
CN(C)C(=O)c1ccc(-c2ccc3ncnc(NCCN4CCOCC4)c3c2)cc1	0	-	-	-	-	0
CC(C)(C)OC(=O)NCCCCCc1cn([C@@H](CO)C(=O)NCCCCCCCCCCC(=O)N2CCN(C(=O)OC(C)(C)C)CC2)nn1	2.6µM	0	?	0	0	2.3µM
COc1ccccc1C(=O)COC(=O)CSC(C)C(=O)Nc1cc(C)on1 (centres undefined)	0	0	0	0	0	0
O=C(NCc1ccc(F)cc1)c1c2c(nc3ccccc13)C(=O)N(C1CCCCC1)C2	?	0	0	0	-	?

Screens: PubChem, National Center for Advancing Translational Sciences (NCATS)
